For 63 sequences, ETS1 binding intensity results are on record in the supplement of paper PMC10681739.

In all, about 4,100 sequences were measured (“arbitrary fluorescence units”: median about 780, highest 2% from about 22,000 on). This is one part of a sample in which the highest values are shown more often than they occur.

The target of this assay is T1, ETS1 (UniProt P14921).
T1 sequence: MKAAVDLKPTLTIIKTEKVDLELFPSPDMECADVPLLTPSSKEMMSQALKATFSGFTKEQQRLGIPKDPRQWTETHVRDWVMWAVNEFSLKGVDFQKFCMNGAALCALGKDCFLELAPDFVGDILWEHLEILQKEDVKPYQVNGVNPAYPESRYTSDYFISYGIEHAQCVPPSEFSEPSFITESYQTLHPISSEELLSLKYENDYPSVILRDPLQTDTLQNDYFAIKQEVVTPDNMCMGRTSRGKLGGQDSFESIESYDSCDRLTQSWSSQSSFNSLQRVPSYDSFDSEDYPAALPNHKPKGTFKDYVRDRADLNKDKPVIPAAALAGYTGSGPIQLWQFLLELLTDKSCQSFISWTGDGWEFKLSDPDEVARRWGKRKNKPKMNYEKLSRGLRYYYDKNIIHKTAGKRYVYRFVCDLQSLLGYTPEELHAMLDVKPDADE
Nature of the assay: ETS1 binding intensity (PBM fluorescence), ETS1 alone (arbitrary fluorescence units); higher = stronger binding. To be noted: ETS1 concentration 1 nM; RUNX1 concentration 0 nM. As to the method: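 gcPBM on 36-bp genomic-derived probes (partner site mutated) containing one ETS1 site and no RUNX1 site. Recombinant human ETS1 (1 nM) was incubated alone or with RUNX1 (25 nM) and detected by anti-ETS1 antibody fluorescence. Values are medians over 4 replicate spots (not normalised). The probes sit in constant array flanks that are not printed.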
Sequence TATCATTTTTACGACAGAGGTACAGGAAATTGTTTC displayed an ETS1 binding intensity of 733. In the case of GGCCTCGCGGCGTCTCTGCTGCTTCCGCCTTCCCGG it was 854; in that of TCTGTCGCACATCCGGTGTGAGCTTCGGGGCGGTGG, 22500.

As to TTTCACTTCCGGCATGTTTTTCACCTACAGGGATAT, the ETS1 binding intensity was found to be 35500.

The sequence CTTGGGGTCCCCTCGGGTGGTGGCAGGATGTAGGTA registered an ETS1 binding intensity of 480. To AGCTTCCGAGTCTGTTGTGGAGTGGGAACAGCGACT belongs 2510. Sequence CTGCTTGAGGGTGGAGGGGAGCTTCCGAAGGAGGCC displayed an ETS1 binding intensity of 536. The sequence TCCCAGTTTATGGGAAGGGTTGAGGGAAGTGAGGGG gave an ETS1 binding intensity of 531.

As for TGGCGGGAGAACTTCCCCCTGTGCGCTCGCGACGTG, the ETS1 binding intensity was 775.

CGACGTCACTTCCGCTGGTTCAAGCACCGTGAGACT returned an ETS1 binding intensity of 21400. Take GCGCGGACTCCGGGAAGCTGAGCGGCAAAGACCGTG: the ETS1 binding intensity is 359. In the case of TTTCTGATTGTAGTTTCAAATTATTTCCTGTGTTGG it was 1770; in that of CTCCCACGCTCCCCTTCCGGCCCCGCTGCGCTGTGA, 3160.

GCCACACTTCCGGCGGGGCTGCGACTGCAGAGGGGC had an ETS1 binding intensity of 38700. To CGTGTCCACGGGGACCGAAAGTGGCGTCCGGCGCAA belongs 354. In the case of GAGAAACGTCAGGCATGGCCGGGCCACCAGGAAAAC it was 347; in that of ACAACTTCCTGTGGGATTTTTGGTGTCTACGGCTCA, 37400; in that of CGAGAACGGCGCCACTGAGGAACCGGAAACAAGCCA, 3230.

For CCAGGAGGGATGGGGAAGTTCACCAGACACTCCATG, the ETS1 binding intensity stood at 444. GCAGCTTCCGCGGCCCCCGCCCGGCCTGCAGCGCCA registered an ETS1 binding intensity of 2350. In the case of TTCGCTCCCTGAATCGCGTCGCTTCCTGAGCCGCGC it was 454. To TGAGGTGCTAAAGCACCAAGCACTTCCTGCTGTTAG belongs 3380; to AACATCCGGTTCCCGGTTCTGCCCCCTACCCCAGCT, 49100.

For GGCCAAGAAATCCACTCAGAGGAAATCACAGGCCTG, the ETS1 binding intensity worked out at 439. Sequence GGATTTTGGGGTAGCGAACCCCGGGGCCGGAAGCAG came in with an ETS1 binding intensity of 1080. In the case of GAACTTCCGGGACCACGTGACGTAGAACTACAACAA it was 32800; in that of GTAGGGCCGGACGGCAGGCTCCGGGATAGCGCCACG, 416. In the case of GGGTCCTTCCGGGTTTTGTGTCGAATCTACGGCGGC it was 7400; in that of CGGGACAGCGACGGGCCAGGTGACCGGAAGAGGCCG, 1770; in that of GCCGCCGTAGATTCGACACAAAACCCGGAAGGACCC, 530. TCACAATCGCTCACAAAGACAGGAAGTAACTGTCAG registered an ETS1 binding intensity of 3450. In the case of TGCGCCGGAAGTGCATGAGCTGCCGATGAGGTGCTT it was 8970. To AACATCCTGTGTAAAGAGAATTGAATGTAGTTTTCT belongs 25200.

With CTCAGCGGCAGCAAGCCCCACCCCGGAAGTCGGCTG, the ETS1 binding intensity was found to be 1590. In the case of AGTAACCAGCAGGCTGTGCCGGCAGGATGTTGTCTT it was 469; in that of GTGATAAGAACGACAGGCCACTTCCCAAAGATCAAA, 531; in that of AGCACTTCCGTTTGGGCAGGGCTGAGGGCCGGAGGG, 16800. In the case of CTGACGCATTTCCGGCCTTTGGGGTTGATCGGTCAT it was 26200; in that of ACTTGGCAGTTCCGGGTCCGCGCCCCAGCGCGCCAC, 2630; in that of TCCCTCCTCCGCTCAGACCCACTTCCTGTCTGCTTC, 8330. To GCCCCGGAAGCTCCTTAAGGAGGACCGTGTGAGTTT belongs 1880; to CCGAGCGCATTTTACGTGGTGCTGCATTTCCGGTAG, 3930; to CCCGGCGGCTACTTTCGGTCACTTTCGCCGGAACCT, 444. In turn, CTTCCTTCCCTTCCTTCTGCTCCCTCCCAGAGCCGC returned an ETS1 binding intensity of 852.

On to GAAGTCACATCCTGTCTGTTGGGGCAGGGCACAGAG, for which the ETS1 binding intensity is 23500. To CAGCTGCAGGCCTGGGTGTACGGAGCCCGGAACAGG belongs 567.

As for TCAAGAAAACAGGAAACTCTCAAATCCAAGTTCTGA, the ETS1 binding intensity was found to be 3280. AGTTGCTAAGGAAATGACTGCCTGCAGCGCCTGGCC gave an ETS1 binding intensity of 610.

Turning to GGCTCTGCCGTCCGCTGACAGGAAGACGCTGACGAC, the ETS1 binding intensity is 973.

Sequence ACGGAGCTGTAGTTTAACGTTTCCGGTTAGTGGCTA came in with an ETS1 binding intensity of 9670. For AGCTTTTCTGAGAGCGCGGGCAGGATGTGACCTCCC, the ETS1 binding intensity came to 675. In the case of CTTTTTGGTCTGCCAGGCACGGATTTCCGCCCACTC it was 1270. Regarding CCTCTGCCCAACCCCAATTTTCCCTTCCTCCGCCTT, the ETS1 binding intensity was 543. To GCAGAGAGGAAGTGTGGGGGTGGAGGAGGCCGAAGA belongs 1840. In the case of GTCCCCTCGGTGTCACAGCAATATCCGTTCTTTGAT it was 1190; in that of CTCCATTATTCCGGCCAGGTGCCCTTCTGGGATAAG, 670; in that of GGCCTACGGGAGGGCCCGCCTTGGCTGCTTCCGCAG, 310. To CACTTCCTGCCCTCTTCCACTTTCAAAATCACATCA belongs 31900; to CCTTTGGGGTAGCAGTGGCCCCGCGCGGAGGAAGTT, 303.

GGCCGACGGGAAGTGTAGTCCGGCCTGCAGTCCGGG registered an ETS1 binding intensity of 1970. ATGGAAAGGAAGTCGGTGGGAATCCGCCTCAGCGGT displayed an ETS1 binding intensity of 1590. TGGATAGTGGGACACCTCAACAGGATGTTAGTGAGG registered an ETS1 binding intensity of 858.

With CCGAGCGCACCAGCTCCCGCGCGTGGTTCCGCCGCT, the ETS1 binding intensity was found to be 324.
